TCR act: activators of T cell receptors. primary human leukocytes, anti-CD3, IL-2 HTRF, 48 h. Potency, µM (top dose mostly 9.22 µM), hits mostly activators. 330,000 tested, under 10 active
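Human primary leukocytes + a-CD3 beads + cpd, 48 hr; IL-2 in supernatant by HTRF (ex 320nm / em 665nm). No co-stimulatory signal supplied.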
PINK1 expr mod: changes PINK1 expression. PINK1 immunofluorescence, high-content cytometry, 24 h. Potency, µM (series often up to 76.6 µM), most hits filed as activators. 0.2% of 410,000 active; active = well fitted activation curve with a large enough effect; inconclusive = small, poorly fitted or top-dose-only effect; cell line not stated here; note: nearly all actives have a fitted effect of over 65% in size
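Stable cell line, 250 cells/well, 12 h attachment; compounds pinned at 5 concentrations, 24 h; CCCP control. Fixed with nuclear dye, primary antibodies 12 h at 10 degrees C, secondary plus cell stain; laser-scanning cytometer read.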
BRCA1 expr up: activators of BRCA1 expression; MCF7-BRCA1-FFLuc reporter, luminescence, 48 h; response scale: scaled: vehicle 0%, 10 µM genistein 100%; Potency, µM (series often up to 46.1 µM), hits mostly activators; 1.1% of 380,000 active; note: nearly all actives have a fitted effect of over 80% in size
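Activators of BRCA1 expression were detected as increased firefly luciferase luminescence in engineered MCF7 cells after 48 h compound incubation. Signals were scaled to genistein 10 microM as full activation.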
Akt phos inh: Akt phosphorylation inhibition; Neuro2A IGF-stimulated pAkt S473 HTRF, 20 min; hits give low values; activity change, % for hits at 50 µM; 0.32% of 360,000 active; AID 651550; in the data active = activity change below about -80%; inconclusive = mostly about -51% to -80%
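Neuro2A cells (4,500/well, DMEM with 0.5% FBS) were treated with compound at a single 50 µM final concentration, stimulated with 6 nM IGF for 20 min at 37 °C, and lysed. Phospho-Akt Ser473 was read by HTRF as 665/615 ratio ×10^4.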
Of the large screens only hits and unclear results are named; the others gave an inactive call. An excerpt weighted towards active compounds, which were near 1.5% of everything screened. Unless noted, calls come from the whole dose curve; as a rule, active = well fitted curve in the direction sought with a large enough effect; inconclusive = small, poorly fitted or top-dose-only effect, or another doubt; inactive = no such curve, though single readings can be large; an effect the other way counts as inactive or inconclusive.

COc1ccccc1/C=C/C(=O)NC(=S)Nc1ccccn1	none (no result: TCR act)
CC(=O)N(C)c1ccc(NC(=O)Nc2ccc(C)cc2)cc1	none
COc1cc(OC)c2c(=O)cc(-c3ccccc3)oc2c1	BRCA1 expr up 7.9µM
Oc1ccc(/C=C/c2ccnc3ccccc23)cc1	none
CC(=O)N(C)c1ccc(NC(=O)Nc2ccc(Cl)cc2)cc1	BRCA1 expr up 11µM
S=c1[nH]nc(-c2cccc(Br)c2)o1	Akt phos inh -108%
O=C(CCCOc1ccc(Cl)cc1Cl)Nc1ccccc1C(=O)O	BRCA1 expr up 6.31µM
Nc1nc(-c2ccccc2)cs1	none (no result: TCR act, PINK1 expr mod)
C=CCn1c(C)cc(C(=O)CSc2nc3ccccc3c(=O)[nH]2)c1C	BRCA1 expr up inconclusive, Akt phos inh -110.3%
Cc1ccc(NC(=O)c2ccc(OC(=O)C(C)Oc3ccc(Cl)cc3C)cc2)cc1 (centres undefined)	BRCA1 expr up 5µM
COc1cc(O)oc1C=Nc1ccc(Cl)cc1Cl	none
O=C(Oc1cccc2cccnc12)c1ccc(Br)o1	none
COc1ccccc1CCNc1ncnc2sc(C(=O)N3CCCC3)c(C)c12	none (no result: TCR act, BRCA1 expr up, Akt phos inh)
COc1ccccc1N1C(=O)CCC1(C#N)c1ccccc1 (centres undefined)	Akt phos inh -107%
CCOC(=O)/C=c1\s/c(=C\c2ccc3cc(OC)ccc3c2)c(=O)n1CC(=O)NCc1ccc2c(c1)OCO2	PINK1 expr mod 20µM
COCC1CCCN(Cc2ccc3c(c2)CN(C(=O)c2cc(-c4ccccc4)n[nH]2)CCO3)C1 (centres undefined)	none (no result: TCR act, BRCA1 expr up, Akt phos inh)
N/C(=N\OC(=O)c1ccco1)c1ccc(Br)cc1	BRCA1 expr up 2.5µM
Cc1cc(/C=C2\SC(=S)NC2=O)c(C)n1C1CC1	BRCA1 expr up 13µM
Cc1ccc2cc(CNCc3cccc4ccccc34)c(N3CCC(O)CC3)nc2c1	none (no result: TCR act, BRCA1 expr up, Akt phos inh)
O=C(NCc1ccccn1)c1cnn(-c2ncc3c(n2)-c2ccccc2CC3)c1C1CC1	none (no result: TCR act, BRCA1 expr up, Akt phos inh)
COc1ccc(N=Nc2c(N)nn(C)c2N)cc1	BRCA1 expr up 2.51µM
Cc1csc(NC(=O)c2oc3ccccc3c2C)n1	none
CCCCCCCNC1=CC(=O)CC(c2ccccc2)C1 (centres undefined)	PINK1 expr mod 39.8µM
Cn1c(-c2ccc(F)cc2)cc2onc(-c3c(F)cccc3Cl)c2c1=O	BRCA1 expr up 2µM
O=C(NCc1cccs1)Nc1ccc2c(c1)OCO2	BRCA1 expr up 10µM
CCOC(=O)c1cnc2c(OC)cccc2c1N1CCN(c2ccc(OC)cc2)CC1	Akt phos inh -128%
CCn1c(-c2ccccc2F)nc2cc(NC(C)=O)cc(C(=O)NCc3ncc(C)[nH]3)c21	none (no result: TCR act, BRCA1 expr up, Akt phos inh)
COc1ccc(-c2nnc(N(C)C(=O)c3ccno3)s2)cc1	BRCA1 expr up 5.01µM
O=c1c2ccccc2nnn1CSc1nc2ccccc2[nH]1	BRCA1 expr up inconclusive
CCCCn1cnc2c(SCc3cccc(F)c3)nc(N)nc21	none
CC1CCCCN1C(=O)CSc1nnc(-c2ccccc2F)o1 (centres undefined)	BRCA1 expr up 3.2µM
COc1ccc(-c2csc(Nc3ncccc3C)n2)cc1OC	BRCA1 expr up 2.8µM
Cc1nc2ccccc2nc1CN1CCOc2ccc(C3(O)CCN(c4ccccc4F)CC3)cc2C1	none (no result: TCR act, BRCA1 expr up, Akt phos inh)
O=C(CN1CCCCC1)Nc1nc(-c2ccc(Cl)cc2)cs1	none
Cc1nc(N2CCc3ccccc3C2)[nH]c(=O)c1CCC(C)C	PINK1 expr mod 11µM (no result: TCR act)
COc1cccc(-c2nc(-c3ccccn3)no2)c1OC	BRCA1 expr up 4.5µM
Cc1ccc(NC(=O)CCC(=O)c2cccs2)cc1F	BRCA1 expr up 12.6µM
COc1ccc(CC(=O)c2ccc(OC3OC(CO)C(O)C(O)C3O)cc2O)cc1 (centres undefined)	BRCA1 expr up 11µM
Oc1cc(-c2cccs2)cc2c1OCCN(Cc1cn[nH]c1-c1ccc(Cl)cc1)C2	none (no result: TCR act, BRCA1 expr up, Akt phos inh)
COCCNC(=O)CN(c1ccc(C)cc1)S(=O)(=O)c1ccccc1	none (no result: Akt phos inh)
c1ccc(-c2cnnc(N3CCCCC3)n2)cc1	BRCA1 expr up 7.9µM
CCC1(C2CCN(C(=O)c3coc4c3C(=O)CCC4)CC2)NC(=O)N(CCc2scnc2C)C1=O (centres undefined)	none (no result: TCR act, BRCA1 expr up, Akt phos inh)
CS(=O)(=O)Nc1ccc(-c2ccc(/C=C3\SC(N)=NC3=O)o2)cc1	none
NNc1ccc(Cl)c(C(=O)O)c1	BRCA1 expr up 11µM
Brc1ccc(-c2nc(-c3cccnc3)no2)o1	BRCA1 expr up 4µM
C=CCn1c(SCC(=O)NCCCC)nc2scc(-c3ccco3)c2c1=O	none
C=CCNC(=O)C1CCN(S(=O)(=O)c2ccccc2)CC1	Akt phos inh -95%
CCOc1ccc(-c2ccc(SCc3ccccn3)nn2)cc1	BRCA1 expr up 4.47µM (no result: TCR act)
Cc1cc(Cl)ccc1OCC(=O)N1CCN(c2ncccn2)CC1	none

Source: PubChem
